Data: the supplement of paper PMC11219838

What follows are compounds tested on Ditylenchus dipsaci (assay: proportion of mobile D. dipsaci (mixed stage) relative to DMSO control (fraction of DMSO control); higher = more viable, less nematicidal, active = 0.86 or less; extreme values may be limits of the assay). Conditions: 60 µM; 5 days; temperature: 20 °C.
Method in brief: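 Ditylenchus dipsaci nematodes were cultured on pea plants in Gamborg B-5 agar, then extracted into water through a filter funnel, and roughly 20 worms in distilled water were placed in each well of a 96-well plate. Compound was pinned in to a final concentration of 60 µM (0.6% v/v DMSO), and the sealed plates were shaken at 200 rpm for 5 days at 20 °C. Mobile worms were counted under the microscope after 2 µL of 1 M NaOH was added. Mobility is given relative to DMSO controls as the mean of two biological replicates.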

Row | Compound | proportion of mobile D. dipsaci
1 | CNC(=O)O/N=C(\SC)C(=O)N(C)C [oxamyl] | 1 (inactive)
2 | CC(C)NC(=O)N1CC(=O)N(c2cc(Cl)cc(Cl)c2)C1=O [iprodione] | 1 (inactive)
3 | O=C(NCCc1ncc(C(F)(F)F)cc1Cl)c1ccccc1C(F)(F)F [fluopyram] | 0 (active)
4 | CC[C@H](C)[C@H]1O[C@]2(C=C[C@@H]1C)C[C@@H]1C[C@@H](C/C=C(\C)[C@@H](O[C@H]3C[C@H](OC)[C@@H](O[C@H]4C[C@H](OC)[C@@H](O)[C@H](C)O4)[C@H](C)O3)[C@@H](C)/C=C/C=C3\CO[C@@H]4[C@H](O)C(C)=C[C@@H](C(=O)O1)[C@]34O)O2.CO[C@H]1C[C@H](O[C@H]2[C@H](C)O[C@@H](O[C@@H]3/C(C)=C/C[C@@H]4C[C@@H](C[C@]5(C=C[C@H](C)[C@@H](C(C)C)O5)O4)OC(=O)[C@@H]4C=C(C)[C@@H](O)[C@H]5OC/C(=C\C=C\[C@@H]3C)[C@]54O)C[C@@H]2OC)O[C@@H](C)[C@@H]1O [abamectin] | 0.727 (active)

Each compound was assayed on Caenorhabditis elegans L1 (N2) (assay: survival and reproduction score of C. elegans L1 (0: 0-10 living worms, 1: 11-20, 2: 21-50, 3: >50, 4: overgrown) (score 0-4); higher = more worms, less nematicidal, active = 1 or less; extreme values may be limits of the assay). Conditions: 60 µM; 6 days; temperature: 20 °C.
Method in brief: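 Compound was pinned to a final 60 µM (0.6% v/v DMSO) into 96-well wells, each holding about 20 synchronized C. elegans N2 L1s and E. coli HB101 in liquid NGM. After 6 days of shaking at 200 rpm and 20 °C in sealed plates, the worms in each well were examined. The ordinal readout of survival and reproduction, based on living worms per well, was assessed under a dissection microscope. On this scale 0 meant 0–10 worms and 4 meant overgrown, starved wells, and two biological replicates were averaged.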

Row | Compound | survival and reproduction score
5 | COc1ccc(-c2nnc(SCc3ccc(Cl)cc3Cl)o2)cc1 | 4 (inactive)
6 | Cn1cc(C(=O)CSc2nnc(-c3cccc(Cl)c3)o2)c2ccccc21 | 4 (inactive)
7 | CCn1c(SCc2nc(-c3ccccc3)no2)nc2ccccc21 | 4 (inactive)
8 | Brc1ccc(OCc2nc(-c3ccncc3)no2)cc1 | 4 (inactive)
9 | COc1cccc(-c2noc(-c3c(F)cccc3F)n2)c1 | 4 (inactive)
10 | O=C(CSc1nnc(-c2ccco2)o1)Nc1ccc(F)cc1 | 3.5 (inactive)
11 | CN(C)C(=O)c1ccccc1-c1nc(-c2ccc(Cl)cc2)no1 | 4 (inactive)
12 | Cc1ccccc1OCc1nc(-c2cccc(C(F)(F)F)c2)no1 | 4 (inactive)
13 | COc1nc(C)ccc1-c1noc(-c2ccccc2Cl)n1 | 4 (inactive)
14 | Fc1ccccc1-c1nc(-c2ccc(Cl)cc2)no1 | 1 (active)
15 | CCOc1ccc(NC(=O)CSc2nnc(-c3ccncc3)o2)cc1 | 4 (inactive)
16 | COc1nc(-c2ccccc2)ccc1-c1noc(-c2ccco2)n1 | 1 (active)
17 | CNC(=O)O/N=C(\SC)C(=O)N(C)C [oxamyl] | 4 (inactive)
18 | Clc1ccc(OCc2nc(-c3ccccc3)no2)c(Cl)c1 | 0 (active)
19 | Cc1cc(OCc2nc(-c3ccccn3)no2)ccc1Cl | 4 (inactive)
20 | CC(C)NC(=O)N1CC(=O)N(c2cc(Cl)cc(Cl)c2)C1=O [iprodione] | 4 (inactive)
21 | COc1ccc(Cl)cc1NC(=O)CSc1nnc(-c2ccc(C)cc2)o1 | 4 (inactive)
22 | c1coc(-c2nc(-c3cccs3)no2)c1 | 0 (active)
23 | Fc1ccccc1-c1nc(-c2ccccc2)no1 | 0 (active)

Row | Compound | survival and reproduction score
24 | CC(C)(C)c1ccc(-c2nnc(SCc3cccc(C#N)c3)o2)cc1 | 3.5 (inactive)
25 | O=C(NCCc1ncc(C(F)(F)F)cc1Cl)c1ccccc1C(F)(F)F [fluopyram] | 0 (active)
26 | COc1cccc(-c2noc(COc3cc(C)cc(C)c3)n2)c1 | 4 (inactive)
27 | Cc1ccccc1CSc1nnc(-c2ccncc2)o1 | 4 (inactive)
28 | Cc1cccc(-c2nnc(SCC(=O)Nc3ccc(Br)c(C)c3C)o2)c1 | 4 (inactive)
29 | CCOC(=O)c1c(NC(=O)CSc2nnc(-c3ccc(Cl)cc3)o2)sc(C(C)=O)c1C | 4 (inactive)
30 | COc1ccc(Cl)cc1-c1noc(COc2ccccc2C)n1 | 4 (inactive)
31 | O=C(CSc1nnc(-c2cccc(Br)c2)o1)c1ccccc1 | 4 (inactive)
32 | CCOc1ccc(NC(=O)CSc2nnc(-c3ccccc3Cl)o2)cc1 | 4 (inactive)
33 | COc1ccccc1-c1nc(-c2ccccc2Cl)no1 | 4 (inactive)
34 | O=C(Nc1ccc(-c2noc(COc3ccccc3)n2)cc1)c1ccc(F)cc1 | 1 (active)
35 | Clc1ccc(OCc2nc(-c3ccc(Br)o3)no2)cc1 | 3.5 (inactive)
36 | Cc1ccc(-c2noc(COc3ccc(Br)cc3)n2)cc1 | 4 (inactive)
37 | Cc1ccc(-c2noc(-c3ccc(Cl)cc3)n2)cc1 | 4 (inactive)
38 | O=C(CSc1nnc(-c2cccc(Cl)c2)o1)N1CCCCC1 | 4 (inactive)
39 | Clc1cc(Br)ccc1OCc1nc(-c2ccccn2)no1 | 4 (inactive)
40 | COc1ccc(CC(=O)Nc2ccc(-c3noc(COc4cccc(C)c4C)n3)cc2)cc1 | 4 (inactive)
41 | O=C(CSc1nnc(-c2cccc(Br)c2)o1)NC1CCCCC1 | 4 (inactive)
42 | CCCc1ccc(-c2nc(-c3ccc(F)cc3)no2)cc1 | 1.5 (inactive)
